Records with an inconclusive call do not appear. The source made the active and inactive calls. Calls come from the whole dose curve; as a rule, active = well fitted cell-killing curve with a large enough effect; inconclusive = small, poorly fitted or top-dose-only effect; inactive = no such curve, though single readings can be large or run the other way.
Test: qHTS of pediatric cancer cell lines to identify multiple opportunities for drug repurposing: Primary screen for SK-N-SH cells (AID 1347098); note: nearly all actives have a fitted effect of over 65% in size
Conditions: SK-N-SH viability, CellTiter-Glo luminescence, 48 h; series mostly up to 57 µM; activity change, negative = cytotoxic: at the top concentration
Text: Drug repurposing or repositioning has been offered as a strategy for drug development in oncology programs. This approach has special potential for childhood cancers and other rare or orphan diseases, where the expected return on new drug development has been a disincentive to pharmaceuticals.
In this project we exploit the poly-pharmacology of drugs to discover new indications via phenotypic screening of a panel of 19 well-characterized cell lines derived from solid tumors seen in children and adolescents. The goal is to identify approved drugs with previously unrecognized anticancer properties that has the potential to reveal new mechanisms and biological processes involved in carcinogenesis or drug resistance. We employed a titration-based paradigm (quantitative high-throughput screening or qHTS), where all compounds were tested at multiple concentrations for their effect on cell viability. Concentration-response curves (CRCs) were derived directly from the primary screen, and both potency and efficacy values were used to identify compounds with robust bioactivity profiles. We screened the NIH Chemical Genomics Center (NCGC) Pharmaceutical Collection (NPC) and Mechanism Interrogation Plate (MIPE) small molecule collections of approved and investigational compounds against these cell lines; and measured metabolically active cells after 48 hours of compound treatment as a proxy for cell viability.
Assay Submitter: Nathalia J. Martinez, National Center for Advancing Translational Sciences, National Institutes of Health, Rockville, MD, USA; email: natalia.martinez@nih.gov
[1] Shen, M et al. Quantitative high-throughput phenotypic screening of pediatric cancer cell lines identifies multiple opportunities for drug repurposing. Oncotarget 2017 Dec 19;9(4):4758-4772. PMID 29435139.
The cells were obtained from University of North Carolina (UNC), Pediatric Preclinical Testing Program (PPT), and Coriell Institute (CI).
qHTS cell viability assay:
Cells were assayed in growth media at a density of 500-1,000 cells/well. Five microliters of cells were dispensed into 1,536-well, white, solid-bottom, TC-treated plates (Greiner Bio One) using a multidrop dispenser and incubated at 37 degrees C, 5% CO2, under a humidified atmosphere for 5 hours. Twenty-three nanoliters of compounds and controls (neutral control DMSO or positive control bortezomib at final concentration of 2.3 µM) were subsequently transferred by Kalypsys pintool. For primary screens, the MIPE collection was tested at 11-point dilutions (final concentrations range from 0.78 nM to 46 µM) and the NPC collection at 8-point dilutions (final concentrations range from 0.59 nM to 46 µM). Compounds tested in follow-up screens were assayed at 11-point dilutions. Cells were incubated for 48 hours, followed by addition of 3 µL of CellTiter-Glo (Promega). After a 15 min incubation at room temperature, samples were analyzed for luminescence intensity using a ViewLux High-throughput CCD imager equipped with clear filters.
% is set by controls: 0 for no effect and ±100 for the full control effect; potency is the fitted concentration of half-maximal effect.

Compound	activity change, negative = cytotoxic	Potency
O=C(Oc1ccccc1C(=O)O)c1ccccc1O	-2.54% (inactive)	
[O-][n+]1cccc(CO)c1	-4.52% (inactive)	
O=C(CCCN1CCN(c2ccccn2)CC1)c1ccc(F)cc1	-10% (inactive)	
CC1(C)OC(=O)NC1=O	0.0352% (inactive)	
Cc1cc(CC(=O)O)n(C)c1C(=O)c1ccc(Cl)cc1	8.63% (inactive)	
O=C(O)CN1C(=O)c2cccc3cccc(c23)C1=O	-17.9% (inactive)	
CC(C)c1c(C(=O)Nc2ccccc2)c(-c2ccccc2)c(-c2ccc(F)cc2)n1CC[C@@H](O)C[C@@H](O)CC(=O)O		12.2 µM (active)
CN(C)CCN(Cc1ccccc1)c1ccccn1	-26.1% (inactive)	
Oc1ccc(C(O)CNCCCCCCNCC(O)c2ccc(O)c(O)c2)cc1O (stereo not given)	-10.5% (inactive)	
CCOc1nc2cccc(C(=O)O)c2n1Cc1ccc(-c2ccccc2-c2nn[nH]n2)cc1	-4.33% (inactive)	
OCC(O)CN1CCN(c2ccccc2)CC1 (stereo not given)	-3.97% (inactive)	
CN(C)CCCO[C@@H]1[C@H]2OC(C)(C)O[C@H]2O[C@@H]1C(O)CO (stereo not given in full)	-2.23% (inactive)	
CNC(=O)Oc1ccc2c(c1)[C@]1(C)CCN(C)[C@@H]1N2C	3.05% (inactive)	
CN1[C@@H]2CC[C@H]1CC(OC(=O)C(O)c1ccccc1)C2 (stereo not given in full)	10.6% (inactive)	
COc1ccc2[nH]c(S(=O)Cc3ncc(C)c(OC)c3C)nc2n1 (stereo not given)	-0.265% (inactive)	
Cc1cc2nc3c(=O)[nH]c(=O)nc-3n(C[C@H](O)[C@H](O)[C@H](O)CO)c2cc1C	-3.7% [at 20 µM] (inactive)	
CN1CCC[C@@H]1Cc1c[nH]c2ccc(CCS(=O)(=O)c3ccccc3)cc12	-3.97% (inactive)	
O=C(O)CC(O)C(=O)O (stereo not given)	3.9% (inactive)	
Cc1cccc(C)c1NC(=O)CN(CC(=O)O)CC(=O)O	-17.6% (inactive)	
CCN(CC)CCNC(C(=O)OCCC(C)C)c1ccccc1 (stereo not given)	-1.29% (inactive)	

Compound	activity change, negative = cytotoxic	Potency
CN(C)CCOC(C)(c1ccccc1)c1ccccn1 (stereo not given)	-22.9% (inactive)	
CC1=C(CC(=O)O)c2cc(F)ccc2/C1=C\c1ccc(S(C)=O)cc1 (stereo not given)	4.73% (inactive)	
O=C(O)c1ccccc1-c1ccc(C(F)(F)F)cc1	-3.38% (inactive)	
CC1=C(/C=C/C(C)=C/C=C/C(C)=C/C(=O)O)C(C)(C)CCC1	35.1% (inactive)	
C[C@]12CC[C@@H]3c4ccc(O)cc4CC[C@H]3[C@@H]1CCC2=O	-10.7% (inactive)	
C[C@H](NC(CCc1ccccc1)C(=O)O)C(=O)N1CCC[C@H]1C(=O)O (stereo not given in full)	-20% (inactive)	
C[C@H]1O[C@@H](n2cc(F)c(=O)[nH]c2=O)[C@H](O)[C@@H]1O	-11.4% (inactive)	
CC(=O)NC(Cc1ccccc1)C(=O)O (stereo not given)	4.99% (inactive)	
CC(COc1ccccc1)NC(C)C(O)c1ccc(O)cc1 (stereo not given)	-17.1% (inactive)	
COC(=O)[C@H]1[C@H]2C[C@@H]3c4[nH]c5cc(OC)ccc5c4CCN3C[C@H]2C[C@@H](OC(=O)COc2ccc(OC)cc2)[C@@H]1OC	-11.5% (inactive)	
COc1cc2[nH]c(=O)[nH]c(=O)c2cc1OC	-4.7% (inactive)	
CCCCCCCCCCCCCCCC(=O)NCCO	-4.44% (inactive)	
Cc1ccc(C(C)C)cc2c(C)ccc1-2	-1.95% (inactive)	
c1ccc(CN(CC2=NCCN2)c2ccccc2)cc1	-17.2% (inactive)	
Cc1ncc(COP(=O)(O)O)c(C=O)c1O	-22.7% (inactive)	
C=CCn1c(=O)n([C@@H]2O[C@H](CO)[C@@H](O)[C@H]2O)c2nc(N)[nH]c(=O)c21	5.34% (inactive)	
O=c1cc[nH]c(=S)[nH]1	-17.4% (inactive)	
Nc1ncnc2c1ncn2[C@@H]1O[C@H](CO)[C@@H](O)[C@H]1O	-18.7% (inactive)	
O=C1NC(=O)[C@@]2(CCOc3ccc(F)cc32)N1	-5.4% (inactive)	
CN(C)CCCN1c2ccccc2CCc2ccccc21	-29.6% (inactive)	

Reference: PubChem BioAssay (NCATS)
